Test results from PubChem BioAssay AID368 (University of Pittsburgh Molecular Library Screening Center, 2006).
About 85 (0.1%) of roughly 65,000 compounds were called active. No stated cut-off is given here; in the data, active means inhibition above about 50%; inactive means the rest. The list comes from a sample in which actives are over-represented; it also holds similar structures and randomly drawn compounds.

Each compound was assayed against M-phase inducer phosphatase 2 (Homo sapiens) (UniProt P30305) (assay: human Cdc25B tyrosine phosphatase blockers – biochemical, OMFP fluorescence, catalytic domain, primary screen (AID 368)). Conditions: recombinant Cdc25B, OMFP fluorescence Ex485/Em525; hits give high values;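 compounds tested at 10 µM final in the well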.
Chain of M-phase inducer phosphatase 2 (Homo sapiens) (P30305 whole entry, looked up, the tested form may be a part): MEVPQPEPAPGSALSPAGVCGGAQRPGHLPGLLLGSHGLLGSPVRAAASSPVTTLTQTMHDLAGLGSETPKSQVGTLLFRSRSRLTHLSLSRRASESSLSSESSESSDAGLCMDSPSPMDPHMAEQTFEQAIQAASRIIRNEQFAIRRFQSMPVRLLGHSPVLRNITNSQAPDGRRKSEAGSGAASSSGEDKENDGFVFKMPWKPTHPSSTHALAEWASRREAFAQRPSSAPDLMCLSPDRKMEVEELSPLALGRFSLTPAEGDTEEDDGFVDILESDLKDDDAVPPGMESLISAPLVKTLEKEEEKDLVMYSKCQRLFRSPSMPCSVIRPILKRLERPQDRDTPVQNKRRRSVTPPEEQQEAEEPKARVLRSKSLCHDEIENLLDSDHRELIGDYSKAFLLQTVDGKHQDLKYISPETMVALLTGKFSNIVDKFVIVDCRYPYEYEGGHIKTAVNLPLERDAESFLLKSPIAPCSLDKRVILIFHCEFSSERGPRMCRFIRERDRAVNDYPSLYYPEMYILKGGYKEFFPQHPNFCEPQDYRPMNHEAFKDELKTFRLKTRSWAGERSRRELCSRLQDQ

inhibition, inactive:
CCn1c(SCC(=O)Nc2cccc(F)c2)nnc1-c1cc2cc(Br)ccc2o1 -5.35%
COc1cc2cc(CN(CCN3CCCC3)C(=O)Nc3ccccc3Cl)c(=O)[nH]c2cc1OC -1.08%
COc1ccc(-c2nnn(CC(=O)N(CCO)C(C(=O)NC3CCCC3)c3ccc(F)cc3)n2)cc1 (centres undefined) -0.846%
FC(F)(F)c1nnc2sc(-c3ccco3)nn12 6.19%
CCOc1ccc(C(=O)Nc2cc(OC)ccc2OC)cc1 -1.04%
CC1OC2C(OC1C)N(S(C)(=O)=O)CCN2S(C)(=O)=O (centres undefined) -4.42%
NS(=O)(=O)c1ccc(NS(=O)(=O)/C=C/c2ccccc2)cc1 4.88%
COC(=O)c1c(NC(=O)c2cccs2)sc2c1CCCC2 -11.6%
CCc1c(C)n([O-])c2c([n+]1=O)CCCCC2 -6.36%
Cc1cc(NS(=O)(=O)c2ccccc2)no1 -0.238%
COc1ccc(-c2cc3n(n2)CCc2nc4ccccc4n2-3)cc1 -0.418%
Clc1ccccc1CSc1nnc(-c2ccco2)c(-c2ccco2)n1 -25.9%
CCCN(CCC)C(=O)C1c2ccccc2Oc2ccccc21 -5.87%
CCOc1cc(N2CCOCC2)c(OCC)cc1NC(=O)COc1cccc2cccnc12 -6.8%
COc1ccc(C(=O)N2CCC(C(=O)Nc3cccc(C)c3)CC2)cc1OC -5.03%
CCCN1CCN(CCCNC(=O)CN2C(=O)COc3ccccc32)CC1 -2.33%
CCC(=O)Nc1cccc(NC(=O)CSc2nnnn2C2CCCC2)c1 -2.8%
COc1ccc(CCNC(=O)c2cc(-c3ccc4c(c3)OCO4)on2)cc1OC -4.69%
CCOC(=O)N1CCN(C(=O)CSc2ccc(Cl)cc2)CC1 3.41%
CCOC(=O)C(CC)Sc1ncnc2c1nnn2-c1ccc(F)cc1 (centres undefined) -12.7%
CC1(C)CC(=O)C=C(NCCCNC2CCCCC2)C1 -12.2%
CCN(CCCCOC(=O)c1ccc(OC)c(OC)c1)C(C)Cc1ccc(OC)cc1 (centres undefined) -19.9%
CC1Cc2ccccc2N1C(=O)Cn1cnc2ccccc2c1=O (centres undefined) -1.71%
O=C(O)C1CC=C(Cl)CC1C(=O)NCc1ccccc1 (centres undefined) -4.83%
C[N+]1(CCNC(=O)/C=N/O)CCCCC1 15.7%
O=C(Nc1ccc(F)cc1)c1cccnc1N1CCOCC1 0.374%
c1ccc2c(NCC3CCCO3)nc(-c3ccncc3)nc2c1 (centres undefined) 1.5%
COc1ccc(-c2nc3n(c2Br)CCC3)cc1 2.84%
COc1ccc(N2C(=O)CN=C2Nc2cccc(C)c2C)cc1OC -17.1%
CC1CN(C(=O)c2ccc3c(c2)OCO3)OC(c2ccccc2)O1 (centres undefined) -8.81%
Cc1cc(Cl)c(S(=O)(=O)NCc2cccnc2)cc1OCC(N)=O -3.27%
COC(=O)c1ccc(NC(=O)CSc2nnc(CNc3ccc(OC)cc3)n2C)cc1 -15.2%
O=C(O)CSC(NC(=O)c1cccnc1)(C(F)(F)F)C(F)(F)F -2.28%
Cc1cc(=O)oc(C)c1C(=O)NC1CC(C)(C)NC(C)(C)C1 -30.7%
O=C1NC(Nc2nc3ccccc3s2)(C(F)(F)F)C(=O)N1C1CCCCC1 (centres undefined) -0.883%
CCCOP(=O)(c1ccc(N(C)C)cc1)C(O)c1cc(OC)c(OC)c(OC)c1 (centres undefined) -0.929%
COc1ccccc1Nc1ncnc2c1oc1ccccc12 14.9%
CCOc1ccccc1N(CC(=O)NC1CCCCC1)C(=O)CCCC(=O)Nc1ccccn1 -10.5%
CCn1c(NCCc2ccc(OC)c(OC)c2)nc2c1c(=O)n(C)c(=O)n2C 7.88%
CC(=O)OCc1cc2cc(C)ccc2[nH]c1=O 8.17%
NC(=O)C1CC=CCC1C(=O)OCC(Cl)=C(Cl)Cl (centres undefined) -7.55%
Cc1nc(Nc2ccc3c(c2)OCCO3)c2nnn(Cc3ccccc3Cl)c2n1 -17.1%
CC(=O)N1CCC(C(=O)Nc2nc(-c3ccccc3)ns2)CC1 -5.67%
CN1C(=O)c2ccc(NC(=O)c3c(F)c(F)c(F)c(F)c3F)cc2C1=O 2.43%
CC(C)OC(=O)c1sc2nc3c(cc2c1N)C(=O)CCC3 15.7%
Cc1ccc2c(C(=O)CN3CCCC3)c(C)[nH]c2c1 -0.2%
CS(=O)(=O)N(Cc1nc2sc3c(c2c(=O)[nH]1)CCCC3)C1CCCCC1 -20%
CC1(C)C(=O)Nc2ccccc2N1C(=O)COC(=O)Cn1cnc2ccccc2c1=O -9.58%
CCOC(=O)c1ccc(-c2ccc(C(=O)Nc3cccnc3)o2)cc1 -8.16%
